# CYP2C9 act – activators of human CYP2C9 | P11712 | recombinant CYP2C9, luciferin-H conversion, luminescence; stronger effect = higher value; factor 1 = untreated enzyme, 0 = blocked | activation factor at 5 µM | 96,000 compounds, 1.4% hits;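 active = activation factor of 2 or more for CYP2C9 at a 5 µM dose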;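 also: 0 = sulfaphenazole-blocked wells and 1 = vehicle-only wells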
# CYP2C19 inh – human CYP2C19 inhibition; P33261; CYP2C19 Supersomes, luciferin-H EGE luminescence, 30 min; inhibition, % at 5 µM; 96,000 compounds, 21% hits; AID 778;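 active = CYP2C19 inhibition above a set limit at 5 µM in the primary screen, cut at about 50% in these data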;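 also: plate controls were negative control wells for no effect and 2.5 mM tranylcypromine positive control for full effect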
# Target sequence (P33261 whole entry, looked up): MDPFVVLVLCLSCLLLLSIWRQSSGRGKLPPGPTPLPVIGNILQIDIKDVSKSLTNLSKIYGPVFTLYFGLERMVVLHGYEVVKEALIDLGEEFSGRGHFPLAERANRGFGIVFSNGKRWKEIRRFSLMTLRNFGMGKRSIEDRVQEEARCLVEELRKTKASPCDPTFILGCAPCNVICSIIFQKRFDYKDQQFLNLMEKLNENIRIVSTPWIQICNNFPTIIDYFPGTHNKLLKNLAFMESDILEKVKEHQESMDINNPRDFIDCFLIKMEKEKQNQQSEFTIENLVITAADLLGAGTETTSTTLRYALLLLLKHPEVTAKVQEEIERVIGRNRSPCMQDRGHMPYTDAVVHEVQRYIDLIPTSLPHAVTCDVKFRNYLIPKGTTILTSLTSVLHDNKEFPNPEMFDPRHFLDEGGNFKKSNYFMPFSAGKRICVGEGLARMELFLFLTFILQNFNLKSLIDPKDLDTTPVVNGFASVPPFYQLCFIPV
# CYP2C19 act – cytochrome P450 2C19 (human) activation. recombinant CYP2C19, luciferin-H EGE luminescence; stronger effect = higher value; 0 = fully inhibited enzyme, 1 = untreated enzyme. activation factor at 5 µM. 96,000 tested, under 10 active. AID 1025;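 active = activation factor of at least 2 at 5 µM in the primary screen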;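 also: 0 = wells with 2.5 mM tranylcypromine and 1 = vehicle-only wells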
# CYP2C9 inh – human CYP2C9 inhibition; AID 777; P11712; CYP2C9 Supersomes, luciferin-H conversion, luminescence; 96,000 compounds, 20% hits; inhibition, % at 5 µM;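 active = blocking of liver enzyme CYP2C9 beyond about 50% at 5 µM, limit read from the data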
# Starred values were filed as active, the others as inactive. A selection: hits, their analogues and other compounds. The true share with any hit is near 31%.
SMILES,CYP2C9 act,CYP2C19 inh,CYP2C19 act,CYP2C9 inh
COc1cccc(NC(=O)CNC(C)CCC(C)C)c1 (stereo unspecified),0.7,79*,0.2,26
O=C(c1ccc(Br)o1)N1CCN=C1SCc1cccnc1,0.4,89*,0.1,64*
COc1ccccc1-n1c(SCC(=O)NC2CCCC2)nc2cccnc21,0.8,16,0.8,20
COc1ccc(N2CC(C(=O)Nc3ccc(N4CCOCC4)cc3)CC2=O)cc1 (stereo unspecified),1.1,-22,1.2,-6
O=C(O)c1nc(-c2ccccc2)n(-c2ccc(Cl)cc2)n1,0.9,-1,1,7
COc1ccccc1N1CCN(C(=O)CCc2ccc(S(=O)(=O)NC(C)C)cc2)CC1,0.7,5,1,33
COc1ccc(C2C(C#N)=C(N)N(c3sc4c(c3C#N)CCCC4)C3=C2C(=O)CC(C)(C)C3)cc1OC (stereo unspecified),0.1,62*,0.4,86*
COC(=O)c1ccccc1S(=O)(=O)Nc1ccc2cn[nH]c2c1,0.2,89*,0.1,80*
O=C(COC(=O)c1cccs1)NCc1ccccc1,0.8,92*,0.1,23
NC(=O)CCn1nc(-c2ccccc2)c2ccccc2c1=O,1.1,16,0.8,-10
Cc1cccc(OC(C)C(=O)N(Cc2cccs2)C2CCS(=O)(=O)C2)c1C (stereo unspecified),0.6,95*,0.1,38
CCN(CC)CC#CCC(C)(c1ccccc1)c1ccccc1,0.3,94*,0.1,72*
Cc1cc(C)c(C#N)c(SCC(=O)N2CCCCC2)n1,1.4,54*,0.5,-36
CCn1c(COc2ccc(C)cc2)nnc1SCc1ccc(C#N)cc1,0.8,3,1,18
Cc1cc(F)ccc1S(=O)(=O)Nc1ccccc1C(=O)Nc1ccccc1N1CCOCC1,0.1,83*,0.2,87*
CCOC(=O)CSc1nc2ccccc2c(=O)n1CCC(=O)NCCc1ccc(OC)c(OC)c1,0.3,60*,0.4,65*
COc1ccc(C(=O)CSc2nnc(-c3ccoc3C)n2CC2CCCO2)cc1 (stereo unspecified),0.8,23,0.8,16
COc1cccc(CNC(=O)c2ccc(S(=O)(=O)N3CCCC3)cc2)c1,0.1,23,0.8,86*
CCC1CCCCN1CCCNC(=O)CNC(=O)Cn1ccc2ccccc2c1=O (stereo unspecified),1.2,-8,1.1,-18
Cc1nc2ccc(S(=O)(=O)Nc3ccccc3C)cc2s1,0.3,97*,0,70*
C=CCNc1nc2c3ccccc3n(C(C)=O)c2s1,0.3,6,0.9,68*
Clc1nnc2ccc(-c3ccccc3)nn12,1.1,-6,1.1,-8
Cc1cccc(-c2nnc3n2N=C(c2ccccc2Br)CS3)c1,0.5,85*,0.2,52*
COc1ccc2c(c1)c1ncn(CCCN3CCOCC3)c(=O)c1n2C,0.9,27,0.7,11
CCCCn1c(N)c(Sc2ccc(C)cc2)c(=O)[nH]c1=O,0.6,53*,0.5,41
SMILES,CYP2C9 act,CYP2C19 inh,CYP2C19 act,CYP2C9 inh
CCCCn1c(SCC2CCCO2)nc2cc(S(N)(=O)=O)ccc21 (stereo unspecified),0.6,16,0.8,37
Cn1c(NC(=O)C(C)(C)Oc2ccc(Cl)cc2)cc(=O)n(C)c1=O,0.8,98*,0,25
CCOc1ccccc1N1CCN(C(=O)C(Sc2ccccc2)c2ccccc2)CC1 (stereo unspecified),0.6,51*,0.5,42
CCc1nnc2sc(-c3cc(-c4ccccc4)nc4ccccc34)nn12,0.7,8,0.9,29
CCOC(=O)C1CCN(Cc2nc3ccccc3c(=O)n2-c2ccc(OCC)cc2)CC1,0.5,18,0.8,54*
Fc1ccc(CSc2ncnc3sc4c(c23)CCCC4)cc1,0.7,28,0.7,26
COc1ccc(C2=C(O)C(C)N(c3ccccc3)C2=N)cc1OC (stereo unspecified),1.3,-12,1.1,-26
O=C(Cc1ccc(Br)cc1)OCC(=O)c1ccc2c(c1)OCCO2,1,-2,1,-3
COc1ccc2nc(NCc3ccccc3)[nH]c2c1,0.8,78*,0.2,22
CC1CCC2(CC1)NC(=O)N(CC(=O)NC(=O)NC1CCCC1)C2=O (stereo unspecified),0.7,8,0.9,35
O=C(CN1CCC(n2nnc3cc(F)ccc32)CC1)NC1CC1,1,9,0.9,5
Cc1ccccc1-n1nnnc1SCC(N)=O,1,-4,1,3
